Laboratory results from publication PMC11006913.
Changes are numbered by the printed parent chain.

Assays:
Experiment in all cases: PBM; 200 nM protein, PBS
Settings in all cases: dsDNA, one strand shown
NKX2-5 [1] = target: NKX2-5 (Homo sapiens, UniProt P52952 125-210, R139K)
NKX2-4 [2] = target: T1, NKX2-4 (Homo sapiens, UniProt Q9H2Z4 175-261, P217L)
T1 sequence: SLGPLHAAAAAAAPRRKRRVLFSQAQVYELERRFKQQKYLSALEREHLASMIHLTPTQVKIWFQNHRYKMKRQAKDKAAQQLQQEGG

NKX2-4 [3] = target: T2, NKX2-4 (Homo sapiens, UniProt Q9H2Z4 175-261, T231S)
T2 sequence: T1 sequence with L43P, T57S

NKX2-4 [4] = target: T3, NKX2-4 (Homo sapiens, UniProt Q9H2Z4 175-261)
T3 sequence: T1 sequence with L43P

NKX2-4 [5] = target: T4, NKX2-4 (Homo sapiens, UniProt Q9H2Z4 175-261, R246Q)
T4 sequence: T1 sequence with L43P, R72Q

NKX2-5 [6] = target: NKX2-5 (Homo sapiens, UniProt P52952 125-210)
NKX2-5 (Homo sapiens, UniProt P52952 125-210), sequence (P52952 125-210): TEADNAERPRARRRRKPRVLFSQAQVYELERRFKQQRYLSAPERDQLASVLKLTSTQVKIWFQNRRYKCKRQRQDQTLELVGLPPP

VENTX [7] = target: T5, VENTX (Homo sapiens, UniProt O95231 78-163, R121Q)
T5 sequence: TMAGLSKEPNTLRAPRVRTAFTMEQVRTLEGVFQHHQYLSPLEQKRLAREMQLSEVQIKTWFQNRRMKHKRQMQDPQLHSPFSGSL

VENTX [8] = target: T6, VENTX (Homo sapiens, UniProt O95231 78-163)
T6 sequence: T5 sequence with Q44R

VENTX [9] = target: T7, VENTX (Homo sapiens, UniProt O95231 78-163, Y115F)
T7 sequence: T5 sequence with Y38F, Q44R

ALX1 [10] = target: ALX1 (Homo sapiens, UniProt Q15699 118-204, L144V)
ALX1 (Homo sapiens, UniProt Q15699 118-204, L144V), sequence (Q15699 118-204 L144V): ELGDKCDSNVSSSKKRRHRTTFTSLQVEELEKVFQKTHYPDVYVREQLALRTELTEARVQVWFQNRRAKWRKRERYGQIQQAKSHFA

ALX1 [11] = target: ALX1 (Homo sapiens, UniProt Q15699 118-204, L144R)
ALX1 (Homo sapiens, UniProt Q15699 118-204, L144R), sequence (Q15699 118-204 L144R): as the sequence (Q15699 118-204 L144V) above, with V27R counted along it

ALX1 [12] = target: ALX1 (Homo sapiens, UniProt Q15699 118-204)
ALX1 (Homo sapiens, UniProt Q15699 118-204), sequence (Q15699 118-204): as the sequence (Q15699 118-204 L144V) above, with V27L counted along it

NKX2-6 [13] = target: T8, NKX2-6 (Homo sapiens, UniProt A6NCS4 118-204, R150C)
T8 sequence: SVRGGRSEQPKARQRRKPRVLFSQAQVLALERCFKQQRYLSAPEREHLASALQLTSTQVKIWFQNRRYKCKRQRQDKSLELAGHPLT

NKX2-6 [14] = target: T9, NKX2-6 (Homo sapiens, UniProt A6NCS4 118-204)
T9 sequence: T8 sequence with C33R

NKX2-6 [15] = target: T10, NKX2-6 (Homo sapiens, UniProt A6NCS4 118-204, F151L)
T10 sequence: T8 sequence with C33R, F34L

NKX3-2 [16] = target: NKX3-2 (Homo sapiens, UniProt P78367 192-278, P234S)
NKX3-2 (Homo sapiens, UniProt P78367 192-278, P234S), sequence (P78367 192-278 P234S): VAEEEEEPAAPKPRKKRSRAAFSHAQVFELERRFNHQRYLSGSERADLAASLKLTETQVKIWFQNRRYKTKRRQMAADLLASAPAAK

NKX3-2 [17] = target: NKX3-2 (Homo sapiens, UniProt P78367 192-278)
NKX3-2 (Homo sapiens, UniProt P78367 192-278), sequence (P78367 192-278): as the sequence (P78367 192-278 P234S) above, with S43P counted along it

NKX2-5 (Homo sapiens, UniProt P52952 125-210, R139K), sequence (P52952 125-210 R139K): as the sequence (P52952 125-210) above, with R15K counted along it

CGTGCGGC
binding signal (NKX2-5 [1]): 8.72 upbm affinity estimate (log intensity, higher = more binding, comparable within an allelic series) | binding signal (NKX2-4 [2]): 9.48 upbm affinity estimate (log intensity, higher = more binding, comparable within an allelic series) | binding signal (NKX2-4 [3]): 9.35 upbm affinity estimate (log intensity, higher = more binding, comparable within an allelic series) | binding signal (NKX2-4 [4]): 9.44 upbm affinity estimate (log intensity, higher = more binding, comparable within an allelic series) | binding signal (NKX2-4 [5]): 9.47 upbm affinity estimate (log intensity, higher = more binding, comparable within an allelic series) | binding signal (NKX2-5 [6]): 8.8 upbm affinity estimate (log intensity, higher = more binding, comparable within an allelic series)

CGGTCGGC
binding signal (NKX2-5 [1]): 8.67 upbm affinity estimate (log intensity, higher = more binding, comparable within an allelic series) | binding signal (VENTX [7]): 8.16 upbm affinity estimate (log intensity, higher = more binding, comparable within an allelic series) | binding signal (VENTX [8]): 8.35 upbm affinity estimate (log intensity, higher = more binding, comparable within an allelic series) | binding signal (VENTX [9]): 8.29 upbm affinity estimate (log intensity, higher = more binding, comparable within an allelic series) | binding signal (ALX1 [10]): 6.28 upbm affinity estimate (log intensity, higher = more binding, comparable within an allelic series) | binding signal (ALX1 [11]): 6.31 upbm affinity estimate (log intensity, higher = more binding, comparable within an allelic series) | binding signal (ALX1 [12]): 6.46 upbm affinity estimate (log intensity, higher = more binding, comparable within an allelic series) | binding signal (NKX2-5 [6]): 8.65 upbm affinity estimate (log intensity, higher = more binding, comparable within an allelic series)

AAGTGGAC
binding signal (NKX2-5 [1]): 12.5 upbm affinity estimate (log intensity, higher = more binding, comparable within an allelic series) | binding signal (NKX2-4 [2]): 12.4 upbm affinity estimate (log intensity, higher = more binding, comparable within an allelic series) | binding signal (NKX2-4 [3]): 12.9 upbm affinity estimate (log intensity, higher = more binding, comparable within an allelic series) | binding signal (NKX2-6 [13]): 11.8 upbm affinity estimate (log intensity, higher = more binding, comparable within an allelic series) | binding signal (NKX2-6 [14]): 13.4 upbm affinity estimate (log intensity, higher = more binding, comparable within an allelic series) | binding signal (NKX2-6 [15]): 10.4 upbm affinity estimate (log intensity, higher = more binding, comparable within an allelic series) | binding signal (NKX3-2 [16]): 12.7 upbm affinity estimate (log intensity, higher = more binding, comparable within an allelic series) | binding signal (NKX2-5 [6]): 12.4 upbm affinity estimate (log intensity, higher = more binding, comparable within an allelic series) | binding signal (NKX3-2 [17]): 12.8 upbm affinity estimate (log intensity, higher = more binding, comparable within an allelic series)

AGTCCGGG
binding signal (NKX2-5 [1]): 9.14 upbm affinity estimate (log intensity, higher = more binding, comparable within an allelic series) | binding signal (NKX2-4 [2]): 9.61 upbm affinity estimate (log intensity, higher = more binding, comparable within an allelic series) | binding signal (NKX2-4 [3]): 9.48 upbm affinity estimate (log intensity, higher = more binding, comparable within an allelic series) | binding signal (NKX2-4 [4]): 9.52 upbm affinity estimate (log intensity, higher = more binding, comparable within an allelic series) | binding signal (NKX2-4 [5]): 9.63 upbm affinity estimate (log intensity, higher = more binding, comparable within an allelic series) | binding signal (NKX2-5 [6]): 9.09 upbm affinity estimate (log intensity, higher = more binding, comparable within an allelic series)
